Experimental findings from PubChem BioAssay (NCI) are described below.

Some test systems named below: NCI-H23 lung; NCI-H226 lung; NCI-H322M lung; HOP-62 NSCLC; NCI-H460 lung; HOP-92 NSCLC; NCI-H522 lung; A549/ATCC NSCLC; 786-0 renal; COLO 205 colon; DU-145 prostate; K-562 leukemia; MALME-3M melanoma; MDA-MB-231 breast; RXF 393 renal; SF-268 CNS; SF-295 CNS; SF-539 CNS; UACC-257 melanoma; M14 melanoma.
Assay in all cases: NCI-60 one-dose screen, 48 h (100 = growth as untreated, 0 = no growth, -100 = all killed)
Holding throughout (details): 10 µM unless noted

This is part of a sample that, as a whole, favours compounds with a hit. Of some 83,000 tested, about 20% had one in any assay.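 For each line, cells grew in 96-well plates with the test compound present at a single concentration for 48 hours.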 Unmarked numbers belong to inactive results. Calls of active or inactive are those of the source. Rule for the calls: active = growth percent below 10; inactive = the rest.

As to `COc1ccc(-c2cc(-c3cccnc3)nc3sc4c(Cl)nnnc4c23)cc1OC`, the growth was 91.3% in the assay with NCI-H23 lung; 84.4% in the assay with NCI-H226 lung; 95.3% with NCI-H322M lung; 98.4% in the assay with HOP-62 NSCLC; 102% in the assay on NCI-H460 lung; 106% with HOP-92 NSCLC. The growth in the assay with NCI-H522 lung was 47.4%; in the assay on A549/ATCC NSCLC, 93.6%; in the assay with 786-0 renal, 109%; with COLO 205 colon, 42%; with DU-145 prostate, 94.2%; with K-562 leukemia it was 15.8%. For the same molecule, the growth in the assay on MALME-3M melanoma was 107%; with MDA-MB-231 breast, 77.9%; with RXF 393 renal it was 104%; in the assay with SF-268 CNS, 96.7%; in the assay on SF-295 CNS, 101%; in the assay with SF-539 CNS it was 101%. In addition, the growth was 78.4% with UACC-257 melanoma and 88.6% with M14 melanoma.
Consider `N#Cc1ccccc1-c1ccc(Cn2c(-c3cscn3)nc3c(Cl)cccc32)cc1`, for which the growth was 70.9% in the assay on NCI-H23 lung; 66.2% with NCI-H226 lung; 91.6% in the assay with NCI-H322M lung; 97.4% in the assay on HOP-62 NSCLC; 82.6% with NCI-H460 lung; 63.7% in the assay on HOP-92 NSCLC. The growth in the assay on NCI-H522 lung is 44.7%; in the assay with A549/ATCC NSCLC, 72.3%; in the assay on 786-0 renal, 79.8%; in the assay on COLO 205 colon, 107%; in the assay on DU-145 prostate it was 86.5%; with K-562 leukemia it was 49.2%. In addition, the growth in the assay on MALME-3M melanoma is 92.4%; in the assay on MDA-MB-231 breast, 79.7%; in the assay on RXF 393 renal it was 99.5%; with SF-268 CNS, 71.3%; in the assay with SF-295 CNS, 67.9%; with SF-539 CNS it was 82.9%. Also, the growth in the assay on UACC-257 melanoma is 89.5%; with M14 melanoma, 87.1%.
Turning to `Clc1ccc2c(NCCN3CCN(c4ccnc(N5CCCC5)n4)CC3)ccnc2c1`, the growth was 56.8% in the assay with NCI-H23 lung; 80.3% in the assay on NCI-H226 lung; 44.3% in the assay on NCI-H322M lung; 77.3% in the assay with HOP-62 NSCLC; 16.7% in the assay on NCI-H460 lung; 23.3% in the assay on HOP-92 NSCLC. In addition, the growth in the assay on NCI-H522 lung was 45%; in the assay with A549/ATCC NSCLC it was 24.6%; in the assay on 786-0 renal, 29.4%; in the assay on COLO 205 colon, -46.5% (active); with DU-145 prostate it was 58.1%; in the assay on K-562 leukemia it was 0.171% (active). The growth in the assay with MALME-3M melanoma was -43.3% (active); in the assay on MDA-MB-231 breast, 4.01% (active); in the assay on RXF 393 renal, -59.2% (active); with SF-268 CNS it was 33%; with SF-295 CNS, 52.9%; in the assay on SF-539 CNS, -63.1% (active). The growth with UACC-257 melanoma was -62% (active); in the assay on M14 melanoma it was -55.7% (active).
Turning to `O=C1N=c2ccccc2=C1c1sc(=S)n(C2CC(=O)N(c3ccc(Cl)cc3)C2=O)c1O` (stereo not given), the growth was 99.2% in the assay with NCI-H23 lung; 92% in the assay on NCI-H226 lung; 104% in the assay on NCI-H322M lung; 93.2% in the assay on HOP-62 NSCLC; 102% in the assay on NCI-H460 lung; 98.6% in the assay on HOP-92 NSCLC. Besides, the growth was 97.1% in the assay with NCI-H522 lung; 107% with A549/ATCC NSCLC; 102% in the assay with 786-0 renal; 118% with COLO 205 colon; 106% with DU-145 prostate; 94.4% with K-562 leukemia. Further, the growth is 102% in the assay with MALME-3M melanoma; 101% in the assay on MDA-MB-231 breast; 116% with RXF 393 renal; 102% in the assay on SF-268 CNS; 104% with SF-295 CNS; 101% in the assay on SF-539 CNS. For the same molecule, the growth with UACC-257 melanoma was 105%; in the assay with M14 melanoma, 98.7%.
In the case of `CCCCC1COc2cccc3c2N1C=C/C3=C\C(=O)N(C)c1cccc(Cl)c1` (stereo not given), the growth in the assay on NCI-H23 lung is 97.5%; with NCI-H226 lung, 100%; in the assay with NCI-H322M lung, 110%; in the assay on HOP-62 NSCLC, 109%; in the assay on NCI-H460 lung it was 105%; with HOP-92 NSCLC, 92%. Further, the growth in the assay on NCI-H522 lung was 90.1%; with A549/ATCC NSCLC it was 99.5%; in the assay with 786-0 renal, 99.8%; in the assay with COLO 205 colon it was 100%; in the assay on DU-145 prostate it was 103%; in the assay on K-562 leukemia it was 91%. In addition, the growth was 107% with MALME-3M melanoma; 103% in the assay with MDA-MB-231 breast; 108% in the assay with RXF 393 renal; 97.9% in the assay on SF-268 CNS; 97.6% with SF-295 CNS; 104% in the assay on SF-539 CNS. The growth is 103% in the assay with UACC-257 melanoma and 102% in the assay with M14 melanoma.
Consider `C=C(CN1CC=CCC1)[C@@H]1CC[C@]2(COC(C)=O)CC[C@]3(C)[C@H](CC[C@@H]4[C@@]5(C)CC[C@H](O)C(C)(C)[C@@H]5CC[C@]43C)[C@@H]12`, for which the growth was 102% with NCI-H23 lung; 92.5% in the assay with NCI-H226 lung; 114% in the assay on NCI-H322M lung; 107% in the assay with HOP-62 NSCLC; 96.3% in the assay with NCI-H460 lung; 92.7% in the assay with HOP-92 NSCLC. Also, the growth is 95% with NCI-H522 lung; 95.3% in the assay on A549/ATCC NSCLC; 103% with 786-0 renal; 105% with COLO 205 colon; 102% with DU-145 prostate; 91.7% with K-562 leukemia. For the same molecule, the growth in the assay with MALME-3M melanoma is 113%; in the assay with MDA-MB-231 breast it was 112%; in the assay on RXF 393 renal it was 109%; with SF-268 CNS, 106%; with SF-295 CNS, 105%; with SF-539 CNS, 96.8%. Moreover, the growth in the assay on UACC-257 melanoma was 99.4%; in the assay on M14 melanoma, 97.4%.
For `O=[N+]([O-])c1cc(C(F)(F)F)ccc1Sc1ccc(C(F)(F)F)cc1[N+](=O)[O-]`, the growth was 63.1% in the assay with NCI-H23 lung; 90.9% in the assay with NCI-H226 lung; 112% in the assay on NCI-H322M lung; 94.6% in the assay with HOP-62 NSCLC; 74.4% in the assay on NCI-H460 lung; 120% in the assay with HOP-92 NSCLC. Besides, the growth was 77.9% with NCI-H522 lung; 93.4% with A549/ATCC NSCLC; 103% in the assay with 786-0 renal; 123% in the assay with COLO 205 colon; 64.4% in the assay on DU-145 prostate; 8.04% (active) in the assay on K-562 leukemia. The growth with MALME-3M melanoma is 61.9%; in the assay with MDA-MB-231 breast it was 72.4%; in the assay with RXF 393 renal, 93.1%; in the assay on SF-268 CNS it was 63%; in the assay with SF-295 CNS, 106%; in the assay with SF-539 CNS it was 61.1%. Further, the growth in the assay on UACC-257 melanoma was 76.3%; in the assay on M14 melanoma, 49%.
